# Out of some 67,000 compounds screened, about 300 (0.45%) showed an effect of 50% or more. This excerpt belongs to a sample that is enriched for strong results.
# Target: Polyketide synthase Pks13 (Mycobacterium tuberculosis (strain ATCC 25618 / H37Rv)) (UniProt I6X8D2)
# Test: Mycobacterium tuberculosis Polyketide synthase 13 Thioesterase (PKS13)
# Type: functional
# Set-up: scale not given: in the data most compounds retested in dose-response had high values
# Details: 30 µM
# Polyketide synthase Pks13 (Mycobacterium tuberculosis (strain ATCC 25618 / H37Rv)), sequence (I6X8D2 whole entry): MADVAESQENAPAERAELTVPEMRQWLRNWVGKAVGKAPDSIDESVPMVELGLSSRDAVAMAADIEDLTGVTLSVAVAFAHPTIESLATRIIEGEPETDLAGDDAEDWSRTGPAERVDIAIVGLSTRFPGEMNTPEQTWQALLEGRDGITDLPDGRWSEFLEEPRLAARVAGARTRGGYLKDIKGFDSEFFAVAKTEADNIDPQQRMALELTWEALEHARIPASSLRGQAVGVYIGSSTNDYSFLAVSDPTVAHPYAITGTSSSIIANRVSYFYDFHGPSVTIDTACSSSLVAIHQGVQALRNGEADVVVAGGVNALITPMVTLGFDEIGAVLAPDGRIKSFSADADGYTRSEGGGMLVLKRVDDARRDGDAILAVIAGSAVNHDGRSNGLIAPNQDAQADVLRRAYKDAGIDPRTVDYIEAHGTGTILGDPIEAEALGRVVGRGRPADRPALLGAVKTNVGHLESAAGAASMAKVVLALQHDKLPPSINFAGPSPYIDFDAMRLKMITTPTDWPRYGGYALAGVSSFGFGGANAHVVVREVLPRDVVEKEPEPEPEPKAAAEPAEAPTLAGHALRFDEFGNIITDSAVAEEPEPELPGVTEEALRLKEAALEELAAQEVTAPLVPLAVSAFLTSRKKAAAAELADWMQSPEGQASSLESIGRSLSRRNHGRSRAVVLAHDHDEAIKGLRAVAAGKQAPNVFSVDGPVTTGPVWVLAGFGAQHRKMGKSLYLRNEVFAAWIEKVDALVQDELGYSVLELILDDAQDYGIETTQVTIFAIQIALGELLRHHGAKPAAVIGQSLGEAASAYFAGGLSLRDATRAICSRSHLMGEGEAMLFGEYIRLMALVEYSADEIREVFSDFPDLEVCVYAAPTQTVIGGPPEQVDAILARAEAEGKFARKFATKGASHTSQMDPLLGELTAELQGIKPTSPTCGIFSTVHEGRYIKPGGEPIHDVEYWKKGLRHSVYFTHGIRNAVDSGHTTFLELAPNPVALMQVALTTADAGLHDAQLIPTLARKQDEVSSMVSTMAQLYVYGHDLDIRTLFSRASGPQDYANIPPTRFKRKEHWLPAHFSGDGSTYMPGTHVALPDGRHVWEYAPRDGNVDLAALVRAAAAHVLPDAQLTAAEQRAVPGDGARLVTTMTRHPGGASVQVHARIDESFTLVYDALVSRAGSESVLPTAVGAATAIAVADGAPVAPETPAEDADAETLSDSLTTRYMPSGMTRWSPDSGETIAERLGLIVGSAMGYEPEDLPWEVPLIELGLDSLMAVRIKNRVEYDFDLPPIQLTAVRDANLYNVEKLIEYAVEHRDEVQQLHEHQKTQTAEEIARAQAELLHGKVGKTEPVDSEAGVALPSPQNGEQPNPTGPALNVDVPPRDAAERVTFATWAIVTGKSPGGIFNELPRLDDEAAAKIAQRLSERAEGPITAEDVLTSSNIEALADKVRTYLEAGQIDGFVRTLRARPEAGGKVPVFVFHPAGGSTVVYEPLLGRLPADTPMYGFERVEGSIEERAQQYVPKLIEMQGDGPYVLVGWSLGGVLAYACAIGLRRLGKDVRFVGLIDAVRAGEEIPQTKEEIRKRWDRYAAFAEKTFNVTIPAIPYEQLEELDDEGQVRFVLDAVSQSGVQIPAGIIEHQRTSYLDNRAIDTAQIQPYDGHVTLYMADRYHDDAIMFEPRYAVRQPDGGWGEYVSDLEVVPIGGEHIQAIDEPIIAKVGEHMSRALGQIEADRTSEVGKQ
row,SMILES,Percent Effect [%]
1,CCOc1cc(C(=O)n2cccn2)cc(OCC)c1OCC,21.5
2,Cc1cc(CN2CCN(C(=O)C(C)C)[C@@H]3CS(=O)(=O)C[C@@H]32)ccc1F,-6.06
3,CCc1nc(N2CCCC(CO)(CCOC)C2)ncc1C (stereo unspecified),-19.2
4,Cc1cc(C)n(-c2cncc(NCCC(=O)NC(C)C)n2)n1,62.4
5,Cc1c(C(=O)N2CCS(=O)(=O)CC2)nnn1-c1ccc2ncccc2c1,-29.1
6,Cc1ccc(-c2noc(CC[C@@H]3CCCN4CCCC[C@H]34)n2)nn1,-24.6
7,CC1=N[C@@]2(CC[C@@H]3CN(S(=O)(=O)C4CC4)C[C@@H]32)C(=O)N1CC(C)C,-51.1
8,O=C(c1cnn2ccccc12)N1CCCC(OCc2ccccn2)C1 (stereo unspecified),-9.11
9,CCc1n[nH]c(SCC(=O)N2C[C@@H]3CC[C@H](C2)N(CC=C(C)C)C3)n1,4.76
10,O=C([C@H]1C[C@H]2OCC[C@H]2N(C(=O)c2ccccn2)C1)N1CCCCO1,-25.9
11,CN1CCO[C@H]2CN(S(=O)(=O)c3ccc(C#N)cc3)C[C@H]21,-7.61
12,O=C(CSc1ccccn1)N1C[C@H]2CC[C@@H]1CN(Cc1cscn1)C2,-9.36
13,CC(C)c1n[nH]c(C(=O)Nc2cc[nH]n2)c1Br,-20
14,O=C(CCc1cc(Cl)no1)N1CCC(c2cc3ncccc3cn2)CC1,129
15,N#Cc1cccc(N2CCC3(CCC(=O)N(CCCO)C3)CC2)n1,-0.0305
16,Cc1ccc(CN2CC[C@H]3NC(=O)CC[C@@H]32)o1,-15.3
17,CCCOC(C)Cn1ccc2[nH]c(=O)c(C#N)cc2c1=O (stereo unspecified),89.3
18,Cc1csc2ncc(-c3ccnc(N4CCC[C@@H]4CO)n3)c(=O)n12,27.3
19,O=C1CC[C@H]2[C@H](CCN2c2ccccn2)N1CC1CCOCC1,-8.5
20,CS(=O)(=O)CCCSc1n[nH]c(-c2ccc3c(c2)CCC3)n1,66.3
21,CN(Cc1ccncc1)C1CCC[C@@H]2CN(c3ncccn3)C[C@H]12 (stereo partly specified),-25.8
22,O=C(O)[C@]12CCCN(Cc3ccncc3)[C@@H]1CCN(c1cnccn1)C2,-7.13
23,CSCc1ccc(N2CCC(C(O)CC(C)C)CC2)nc1 (stereo unspecified),6.3
24,Cn1nccc1NC(=O)c1cccc(CN2C[C@H]3CC[C@@H](C2)N3)c1,-14.8
25,CC(C)c1cc(NC(=O)CN2CCC(N3CCNC3=O)CC2)on1,0.26
26,O=C(c1cccc(F)c1)N1CC[C@H]2[C@H]1CCN2CC1CCOCC1,-17.7

row,SMILES,Percent Effect [%]
1,CC(=O)N1CCC(c2cc(C(F)(F)F)n3ccnc3n2)CC1,41.8
2,CCCN1CCN(C(=O)c2ccc(Cl)cn2)[C@H]2CS(=O)(=O)C[C@H]21,5.71
3,CC1=N[C@@]2(CC[C@@H]3CN(CC(=O)N(C)C)C[C@@H]32)C(=O)N1CC(C)C,-5.03
4,Cc1cc(CN2CC[C@@H]3[C@@H](CCC(=O)N3CCc3c[nH]cn3)C2)oc1C,-32.9
5,Cn1ncc2c1C(COCC1CC1)CN(Cc1cccnc1)C2 (stereo unspecified),-43.6
6,N#Cc1ccc(C(=O)O)nc1/C=C/c1cccc(Cl)c1,51.4
7,CN(CC1CCCCC1)C(=O)c1ccc(-n2ncc(C#N)c2N)cc1,52.7
8,COc1ccc(-c2cc(C[C@@H]3C[C@H](N(C)C)C3(C)C)no2)cc1,53.8
9,Fc1cnc(N2C[C@@H](OCC3CCOCC3)[C@H]3OCCC[C@H]32)nc1,-17.1
10,N#Cc1c(N2CCN(CC3CCOC3)CC2)nc2ccccn12 (stereo unspecified),5.84
11,CC(C)c1cc(N2CC[C@H](F)C2)n2nccc2n1,-11.1
12,O=C(Nc1cccnc1)[C@@H]1C[C@H]2OCC[C@H]2N(Cc2nccs2)C1,-10.3
13,CCOc1ccc2nc(CN3CCC(CNC(C)=O)C3)ccc2c1 (stereo unspecified),-18.1
14,O=C([C@H]1COC[C@H]2CN(C3CCOCC3)C[C@H]21)N1CCCCO1,-4.79
15,Cc1nc2c(cc1C(=O)O)CCN(CC1CC1)CC2,-19.8
16,CCc1noc(CNc2ccc(CC(=O)N3CCSCC3)cc2)n1,-12.3
17,O=C(O)C1c2nc[nH]c2CCN1Cc1ccc(-c2ccccc2)s1 (stereo unspecified),-9.34
18,Cn1ccc(C(=O)NCc2cccc(NC(=O)C3CCC3)c2)cc1=O,107
19,Cc1occc1C(=O)N1C[C@@H]2CCCO[C@@H]2[C@H](NC(=O)CC2CC2)C1,-0.923
20,CCN1CCN(S(=O)(=O)N2CCCC2)[C@H]2CS(=O)(=O)C[C@H]21,-23.5
21,CN1CCN(C(=O)N2C[C@H]3CC[C@@H]2CN(Cc2ccccc2)C3)CC1,7.3
22,O=C(c1ccco1)N1CCO[C@@H]2CN(c3ccccc3)CC[C@@H]2C1,-28.4
23,CCc1cccc(C)c1NC(=O)C1CC(=O)N(Cc2ccccn2)C1 (stereo unspecified),58.8
24,COc1ncc(-c2cc(-c3ccn(C)c3)nc(N)c2C#N)cn1,9.8
25,CN(C)C(=O)[C@]12CCCN(CC3CC3)C[C@H]1CN(c1ccccn1)C2,-21.7
26,CC(=O)N1C[C@H]2CN(CC3CC3)C(=O)[C@H]2C1,-18.6

row,SMILES,Percent Effect [%]
1,O=C1[C@H]2CN(c3ncccn3)C[C@H]2CN1Cc1ccncc1,-2.04
2,O=C(CCn1cncn1)N1C[C@H]2CC[C@@H]1CN(Cc1ccncc1)C2,0.614
3,Cc1nc(COC[C@@]23CCC[C@@H]2CN(CC2CCOCC2)C3)cs1,-23.1
4,Cc1cnn(CC(C)NCC(=O)NCCOc2ccccc2)c1 (stereo unspecified),95.2
5,c1ccc(CN2CCO[C@H]3[C@H](OCCN4CCCC4)CC[C@@H]32)nc1,-5.53
6,COc1ccc(CN2C[C@@H]3OCCN(c4ncccn4)[C@@H]3C2)cc1,-27.4
7,Cc1cc(CN2C[C@@H]3COC[C@H](C(=O)N4CCCCO4)[C@@H]3C2)oc1C,-10.7
8,CNC(=O)N1CCc2cc(C(=O)NCC3CC3)c(NC(C)C)nc2CC1,51.5
9,Cc1cnc(N2CC[C@@H]3O[C@@H](COCC(=O)N(C)C)CC[C@@H]32)nc1,-4.2
10,COC(=O)CNC(=O)c1scnc1C,-29.3
11,Cc1ccc(N2CCCC3(COCCN(c4nccs4)C3)C2)nn1 (stereo unspecified),-10.9
12,Cc1nn(C)cc1-c1ccnc(N(C)Cc2ccoc2)n1,139
13,CN1CCCC(N2CCN(c3nc4ccccn4c3C#N)CC2)C1 (stereo unspecified),15.1
14,CC(C)CN1C(=O)CO[C@@H]2CN(C(=O)C3CCOC3)C[C@H]21 (stereo partly specified),12.2
15,CNC(=O)[C@H]1C[C@@H]2CN(C(=O)c3cncc(C)c3)C[C@@H]2N1C,19.6
16,O=C(NC1CCCC1)[C@@H]1CN(Cc2nccs2)C[C@H]2OCC[C@H]21,-23.6
17,CN1CCCC[C@@H]2[C@H]1[C@@H](c1ccccc1)CCN2C(=O)c1ccncc1,37.2
18,CNc1ncc(CN(C)C(=O)c2cccc(-n3cccn3)c2)cn1,-5.61
19,COCCn1c2c(ccc1=O)CCN(Cc1ccoc1)CC2,19
20,O=C(C1CCCCC1)N1C[C@H]2CNC[C@H]2C1,-22.2
21,COC(=O)NCC(=O)NCC(C)(C)c1cccc(Br)c1,-17.5
22,O=C(Cn1ccc2cc(Br)ccc21)NC[C@@H]1CCCN2CCCC[C@H]12,-5.46
23,O=C(NC1CC1)[C@H]1C[C@H]2OCC[C@H]2N(Cc2cccnc2)C1,1.16
24,O=C([C@H]1C[C@H]2OCC[C@H]2N(Cc2ccccn2)C1)N1CCCCO1,-14.6
25,Cc1n[nH]c(SCC(=O)N2C[C@H]3CC[C@@H]2CN(c2ncccn2)C3)n1,53.5
26,COCCN1CCCC2(CCN(c3ncnc(C)c3C)C2)C1=O (stereo unspecified),6.43

row,SMILES,Percent Effect [%]
1,Cn1ccnc1CN1CC[C@@H]2[C@@H](CCC(=O)N2CCc2c[nH]cn2)C1,-26.1
2,Cc1ccc(S(=O)(=O)n2ccn(C(=O)CC(C)C)c2=O)cc1,10.8
3,O=C1[C@@H]2CN(Cc3cc4ccccc4o3)C[C@]2(C(=O)O)CN1CC1CC1,-17.7
4,CC1CCc2nc(O)c(C(=O)NCCN(C)C)cc2C1 (stereo unspecified),-47.6
5,CNC(=O)c1cnc(/C=C/c2cc(OC)cc(OC)c2)s1,54.2
6,CCc1nc(C2CCCN2C(=O)c2nccnc2N)no1 (stereo unspecified),29.6
7,c1cnc(N2C[C@H]3CCN(Cc4ccncc4)C[C@H]3C2)nc1,-10.9
8,Cc1noc([C@@]23CCO[C@@H]2CCN(Cc2scnc2C)C3)n1,-8.64
9,COc1cc2nc(NCc3ccc(C)nc3)nc(N)c2cc1OC,-17.5
10,Cc1ccc(-c2cc(C(=O)NCCCc3csc(N)n3)[nH]n2)s1,57.8
11,c1ccc2c(c1)C(NC1CCCC1)CC21CCNCC1 (stereo unspecified),-6.43
12,CN(C)c1ccc(C(=O)NCc2ccc(N3CCOCC3)cc2)cn1,-1.83
13,O=C(N[C@@H]1CN(Cc2ccccn2)[C@@H]2COC[C@@H]21)C1CCC1,-11.8
14,Cc1ccccc1S(=O)(=O)N[C@@H]1CC[C@@H](N2CCNC(=O)C2)[C@@H]1O,53
15,CCc1nc(C2CCCN2C(=O)c2ncoc2CC)no1 (stereo unspecified),-6.87
16,Cc1ccnn1-c1ccc(C(=O)N2CCN(c3cnccn3)CC2)cc1,1.07
17,CCC1(C)Cc2ccccc2-c2nc(NCCO)nc(O)c21 (stereo unspecified),55.8
18,Cc1ccc(OCc2occc2C(=O)N2C[C@@H]3[C@@H](CN(C)C)[C@@H]3C2)cc1,-36.4
19,Cc1cccc(-c2ccc(C(=O)NCC(C)(C)C(N)=O)c(=O)[nH]2)c1,57.5
20,CC(C)N1Cc2cccc(NCC(=O)N(C)C)c2C1,-31.9
21,CC(C)NC(=O)[C@@H]1CN(C(=O)C2CC2)C[C@]12Cc1ccccc1C(=O)N2,52.6
22,CN1CC2(CCCN(Cc3nnc(-c4ccccc4)o3)CC2)OC1=O (stereo unspecified),-7.32
23,CC1(C)Cc2ccccc2-c2nc(NCCCO)[nH]c(=O)c21,62.7
24,COCC(=O)NC[C@H]1C[C@@H]2CCN1C[C@@H]2CN1CCc2ccccc2C1,-21.5
25,CC(=O)N1N=C(c2ccco2)OC1C(=O)N(CC(C)C)CC(C)C (stereo unspecified),-6.84
26,NC(=O)N1CCCN(CCc2nc(-c3cccc(Cl)c3)no2)CC1,55.5

row,SMILES,Percent Effect [%]
1,c1cnc(N2CCC3(CC2)CC(NCC2CC2)c2ccccc23)nc1 (stereo unspecified),2.19
2,COc1cccc(N2CCN(C(=O)C(C)Oc3ccccc3)CC2=O)c1 (stereo unspecified),-5.21
3,Cc1ccc2[nH]c(CO[C@H]3CN(c4ccc(C#N)cn4)C[C@H]3F)nc2c1,53.9
4,CCCOc1ccc(CNc2cncc(-n3cccn3)n2)cc1,34.6
5,Cn1cc(CN2C[C@@H]3COC[C@]3(CNC(=O)c3ccsc3)C2)cn1,-27.4
6,O=C(Nc1cnccn1)[C@H]1CO[C@H]2CCN(c3ncc(F)cn3)C[C@H]2C1,-40.3
7,O[C@]12CCNC[C@H]1CN(c1nccc3ccccc13)CC2,-2.31
8,Fc1cnc(N2CC[C@@H](N3CCOCC3)[C@@H]2Cc2ccccc2)nc1,-4.97
9,Cc1cc(-c2cnn(CCNC(=O)c3snnc3C)c2C2CC2)on1,90.2
10,CN(CC(N)=O)C(=O)c1cc(Cl)c(Cl)n1C,-6.47
11,CCC1(CC)Cc2ccccc2-c2nc(CN(C)C)nc(O)c21,-41.1
12,CSCCCN1C[C@H]2CC[C@@H]1CN(Cc1[nH]cnc1C)C2,-11.9
13,O=C1CCCC2=C1C(c1cc(Cl)ccc1F)Nc1nonc1N2 (stereo unspecified),-14.9
14,COC[C@@]12CCO[C@@H]1CCN(C(=O)COc1ccccc1OC)C2,-28.6
15,CC1(C(=O)NCc2cccnc2Oc2ccc(F)c(F)c2)CCCNC1 (stereo unspecified),63.7
16,Cn1cnc2c1C(COCC1CCOCC1)CN(Cc1ccccn1)C2 (stereo unspecified),-19.7
17,CCS(=O)(=O)NCC1CCN(c2cnccn2)CC1,-18.7
18,O=C1CC(c2ccc(O)cc2)c2sc(C(=O)O)c(-c3ccccc3)c2N1 (stereo unspecified),-18.2
19,Cc1cc(CN2CCN(CC3CC3)[C@@H]3CS(=O)(=O)C[C@@H]32)ccc1F,-14.2
20,Cc1cc(CN2C[C@H]3CCC[C@@]3(COCc3csc(C)n3)C2)no1,-42.7
21,COc1cccc(CN2CCC3(CCN(c4ncc(C)cn4)CC3)C2)c1,66.7
22,O=C(CCc1n[nH]c2c1CCCC2)N1C[C@@H]2CC[C@H](C1)N(CC1CC1)C2,-15.4

# Source: ChEMBL document CHEMBL3988442, “University of Dundee, Small-Polar-MMV Screening Library” (2021)
